# Shown are actives, neighbours in structure and some others; about 17% of the full set was active somewhere.
# DT40 TDP1 CPT – qHTS for Inhibitors of human tyrosyl-DNA phosphodiesterase 1 (TDP1): qHTS in cells in presence of CPT | AID 686979, 2013 | chicken DT40 Tdp1-/-;hTDP1 cells + 20 nM CPT, ATP luminescence, 48 h | Potency, µM (series often up to 46.2 µM), for inactives: top-dose activity change, negative = growth inhibition, actives largely listed as inhibitors | 420,000 tested, 12% active; also: % is scaled to controls: 0 for no effect and ±100 for the full control effect; nearly all actives have a fitted effect of over 55% in size
#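 Cell growth measured by CellTiter-Glo luminescence after a minimum 48 h, 37 C compound exposure with 20 nM CPT in Tdp1-knockout DT40 cells stably expressing hTDP1, seeded 400/well; qHTS titration format.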
# TDP1 cell noCPT – qHTS for Inhibitors of human tyrosyl-DNA phosphodiesterase 1 (TDP1): qHTS in cells in absence of CPT; DT40 Tdp1-/- hTDP1 cells, no CPT, ATP luminescence, 48 h; Potency, µM (series often up to 46.2 µM), for the others: at the highest dose activity change, negative = growth inhibition, usual class: inhibitors; 420,000 tested, 15% active; also: % is scaled to controls: 0 for no effect and ±100 for the full control effect; nearly all actives have a fitted effect of over 55% in size
#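 Growth kinetics read by CellTiter-Glo luminescence after ≥48 hr at 37 °C. Cells: DT40 Tdp1-/- stably carrying human TDP1, 400 per well, compound exposure in the absence of CPT (DMSO vehicle).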
# HT1080 IDH1KD tx – qHTS for induction of synthetic lethality in tumor cells producing 2HG: qHTS for the HT-1080-IDH1KD cell line | HT-1080 IDH1 knockdown viability, ATP luminescence, 48 h | Potency, µM (series often up to 46.1 µM), without a hit: at the highest dose activity, negative = toxicity, hits mostly cytotoxic | 360,000 tested, 2% active | AID 686971, 2013;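 also: 0% = DMSO wells and -100% = cell-free medium wells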
#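 IDH1KD HT-1080 cells, 750/well, RPMI + 5% FBS; compound pinned after 2 h settling; 48 h, 37 °C; CellTiter-Glo luminescence; % activity normalised to DMSO and no-cell wells; curves fitted, classed by r2 and efficacy.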
# TGFb inhibitor – qHTS for Inhibitors of TGF-b | AID 588855, 2011 | 410,000 tested, 1.2% active | HepG2 CAGA-GFP TGF-b/SMAD3 reporter, GFP fluorescence, 18 h; TGF-beta stimulated, 500 pg/mL final | Potency, µM (titrated, usually from 46.1 µM), inactives show top-dose activity, negative = inhibition, actives largely listed as inhibitors; also: % is scaled to controls: 0 for no effect and ±100 for the full control effect; nearly all actives have a fitted effect of over 65% in size
#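 GFP signal (ex488/em500-530) from TGF-beta-stimulated HEPG2 CAGA-GFP cells, 500 pg/mL final, 18 h at 37 degrees C in DMEM plus 1% FBS, normalized to unstimulated and DMSO-stimulated controls.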
# HT1080-NT tox – qHTS for induction of synthetic lethality in tumor cells producing 2HG: qHTS for the HT-1080-NT fibrosarcoma cell line | HT-1080-NT fibrosarcoma viability, CellTiter-Glo ATP luminescence, 48 h | Potency, µM (titrated, usually from 46.1 µM), for the others: at the top dose activity, negative = less viability, usual class: cytotoxic | 360,000 tested, 1.6% active | AID 686970, 2013;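 also: NT is the 2HG producing partner of a matched IDH1 knockdown line; 0% = DMSO-treated cells and -100% = media-only wells without cells; nearly all actives have a fitted effect of over 55% in size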
#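 Viability by CellTiter-Glo luminescence after 48 h compound exposure at 37C of HT-1080-NT cells (750/well, RPMI, 5% FBS). % activity scaled between DMSO wells and medium-only wells, then curve-fitted and categorized by curve class.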
# HepG2 viability – qHTS for Inhibitors of TGF-b: Cytotox Counterscreen; HepG2 CAGA-GFP viability, ATP luminescence, 18 h; Potency, µM (series often up to 46.1 µM), for the others: at the highest dose activity change, negative = cytotoxicity, usual class: cytotoxic; 410,000 tested, 0.76% active
#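 HepG2 CAGA-GFP cells (1000/well, DMEM with 1% FBS) received compound, then TGF-beta at 500 pg/mL final, and were incubated 18 hours at 37 degrees C. Viability was read by CellTiter-Glo luminescence. Media-only wells were set as complete cell-killing and DMSO as no toxicity.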
# Numbers without * were called inactive; ? = inconclusive; nt = no result given; [ ] = dose if it differs, or a comment. Calls follow the shape of the dose curve; as a rule, active = well fitted curve in the direction sought with a large enough effect; inconclusive = small, poorly fitted or top-dose-only effect, or another doubt; inactive = no such curve, though single readings can be large; an effect the other way counts as inactive or inconclusive. Potency is read from the fitted curve at half-maximal effect.
SMILES,DT40 TDP1 CPT,TDP1 cell noCPT,HT1080 IDH1KD tx,TGFb inhibitor,HT1080-NT tox,HepG2 viability
CC1(C(=O)Nc2ccc3c(c2)OCO3)CCN1Cc1ccccc1OC(F)F (stereo not drawn),?,?,0%,35%,-8%,2%
COc1ccc(C(O)c2nc(-c3ccc(F)c(Cl)c3)cs2)cc1 (stereo not drawn),?,?,?,-6%,?,-23%
CCc1ccc(NC(=O)Cn2c(-c3cncs3)nc3ccccc32)cc1,?,15µM*,nt,-4%,nt,-6%
O=c1c2ccccc2oc2ccc(-c3ccoc3)cc12,-107%,?,nt,?,nt,-16%
Cc1c(-c2nsc(NC(=O)c3ccc(Cl)cc3)n2)nnn1-c1ccc(C(C)C)cc1,10µM*,9.2µM*,nt,?,nt,-54%
CCOc1ccc(-c2nn3c(-c4cc(-c5ccccc5)n[nH]4)nnc3s2)cc1,16µM*,14µM*,nt,-8%,nt,-13%
COc1ccc(-n2c(SC3CCOC3=O)nc3ccccc3c2=O)cc1OC (stereo not drawn),-14%,3%,-2%,-12%,-3%,-26%
CCCCn1ccnc1C(=O)c1cc(S(=O)(=O)N2CCOCC2)ccc1C,12µM*,10µM*,-5%,0%,-4%,-30%
CN1CCN(S(=O)(=O)c2cccc(C(=O)N(Cc3nnc(-c4ccc(Cl)cc4)o3)C3CC3)c2)CC1,21µM*,?,-11%,-26%,-18%,1%
O=C(CNc1ccc(F)cc1)N/N=C/c1c(O)ccc2ccccc12,10µM*,9.2µM*,10µM*,?,?,-37%
Fc1ccc(-c2csc(NC(=S)Nc3ccccc3)n2)cc1,21µM*,?,-20%,-17%,-19%,-25%
CCc1ccc(-n2nc(C)c3c(C)cc(=O)n(CC(=O)Nc4ccc(C(C)=O)cc4)c32)cc1,?,9.2µM*,nt,-22%,nt,1%
Cc1ccc(OCC(=O)NCc2n[nH]c(=O)c3ccccc23)cc1,6%,-7%,1%,-3%,-2%,0%
Cc1nc(N2CCOCC2)c2c(C)c(C(=O)Nc3ccccc3Cl)sc2n1,-13%,?,-2%,14%,-16%,14%
COCc1cccc(-c2csc(C(O)c3ccc(F)c(OC)c3)n2)c1 (stereo not drawn),8.2µM*,21µM*,-8%,-10%,-28%,-23%
COc1ccc(OC)c(CNC(=O)c2ccc(N3Cc4ccccc4Oc4ncccc43)s2)c1,?,?,nt,-15%,nt,-16%
CC(=O)N1c2ccc(S(=O)(=O)N3CCCC(C(=O)NCc4ccccc4Cl)C3)cc2CC1C (stereo not drawn),?,-11%,-16%,?,-3%,-17%
COc1ccc(CC(=O)Nc2ccc(N(C)C)c3ccccc23)cc1,?,?,-13%,14%,-19%,-1%
COc1cc(OC)c(OC)cc1CN1CCOc2ccc(CN3C[C@@H](C)O[C@@H](C)C3)cc2C1,-19%[9.04 µM],?,nt,nt,nt,nt
Cc1cc(C)cc(CC2CC(=O)N(c3ccc([N+](=O)[O-])cc3)C2=O)c1 (stereo not drawn),12%,-11%,5%,-2%,-1%,2%
CCN(CC)CCCNC(=O)Cc1ccc(NC(=O)N2CCCCc3ccccc32)cc1,-19%,-18%,nt,?,nt,3%
CC(NC(=O)c1ccc2c(c1)OCO2)C(c1cccs1)N1CCOCC1 (stereo not drawn),?,-2%,-1%,0%,9%,2%
CN(C)CCNCCCNc1c2ccccc2nc2cccc([N+](=O)[O-])c12,0.052µM*,0.1µM*,?,-4%,-24%,-12%
COc1ccc(Cn2nnnc2C(c2ccc(C)cc2)N2CCN(C3CCCC3)CC2)cc1 (stereo not drawn),16µM*,9.2µM*,-26%,14%,?,-25%
CCn1cc(/C=C/C(=O)Nc2c(C)nn(Cc3ccccc3)c2C)cn1,?,9.2µM*,7%,-15%,11%,13%
SMILES,DT40 TDP1 CPT,TDP1 cell noCPT,HT1080 IDH1KD tx,TGFb inhibitor,HT1080-NT tox,HepG2 viability
Cc1ccc(N2CCN(C(=O)N3CCOCC3)CC2)c(C)c1,-7%,?,-7%,0%,1%,-1%
CC(C)c1nn2c(=O)cc(COC(=O)c3cccc(NC(=O)CCc4ccccc4)c3)nc2s1,11%,-11%,nt,2%,nt,4%
Cc1cccc(NC(=O)CN2CCC(NC(=O)C3CCCCC3)CC2)c1C,-20%,?,9%,-1%,19%,5%
COc1ccc(Cl)cc1NC(=O)C12CCC(C)(C(=O)O1)C2(C)C (stereo not drawn),?,?,-6%,9%,4%,-25%
Cn1cc([N+](=O)[O-])c(C(=O)Nc2ccc(C3CCCCC3)cc2)n1,?,-18%,?,?,23µM*,-105%
CCC(=O)N1CCCc2cc(S(=O)(=O)N3CCC(C(=O)Nc4ccccc4CC)CC3)ccc21,26µM*,?,nt,-10%,nt,-1%
CC(=O)c1ccc(-c2c(CCO)sc3ccccc23)cc1,?,?,-28%,nt,-21%,nt
Cc1ccc(NC(=O)CSc2nc3c([nH]c4ccccc43)c(=O)n2C)cc1,13µM*,8.2µM*,-3%,-1%,-1%,-16%
CSc1ccc(C2C(C#N)=C(N)Oc3cc4c(cc32)OCO4)cc1 (stereo not drawn),21µM*,?,?,13µM*,18µM*,-39%
Cc1ccccc1S(=O)(=O)NC(=O)C1(C)CCN1C(=O)Cc1cc(F)ccc1F (stereo not drawn),-12%,0%,14%,6%,23%,-6%
CCCCn1c(CN2CCN(C(=O)OCC)CC2)nc2c1c(=O)n(C)c(=O)n2C,12µM*,9.2µM*,5%,-9%,-2%,4%
C=Cc1ccc(S(=O)(=O)O)cc1,2%,-12%,nt,nt,nt,nt
CCOc1ccc2[nH]c(=O)c(CN(Cc3ccco3)C(=O)c3ccc(Br)cc3)cc2c1,?,3.3µM*,-9%,-13%,-13%,-24%

# Screens (PubChem BioAssay)
